# PubChem BioAssay (EPA / NIEHS)
# Results filed as inconclusive are left out. Calls of active or inactive are those of the source. Rule for the calls: active = hit-call score of the fitted dose curve at least 0.9, where 1 is the maximum; inconclusive = response in the unintended direction; inactive = score below 0.9.
# Biological target: human RAR-related Orphan Receptor gamma (RORg), RORC (gene 6097) (UniProt P51449)
# Test: ATG_RORg_TRANS: Attagene TRANS-FACTORIAL HepG2 Assay for human RAR-related Orphan Receptor gamma (RORg) (AID 2283011)
# Description: ATG_TRANS is a cell-based, multiplexed-readout assay that uses HepG2, a human liver cell line, with measurements taken at 24 hours after chemical dosing in a 24-well plate.ATG_RORg_TRANS is one of 30 assay component(s) measured or calculated from the ATG_TRANS assay. It is designed to make measurements of mRNA induction, a form of inducible reporter, as detected with fluorescence intensity signals by Reverse transcription polymerase chain reaction (RT-PCR) and Capillary electrophoresis technology.Data from the assay component ATG_RORg_TRANS was analyzed into 1 assay endpoint. This assay endpoint, ATG_RORg_TRANS, was analyzed in the positive analysis fitting direction relative to DMSO as the negative control and baseline of activity. Using a type of inducible reporter, measures of mRNA for gain-of-signal activity can be used to understand the reporter gene at the transcription factor-level as they relate to the gene RORC. Furthermore, this assay endpoint can be referred to as a primary readout, because this assay has produced multiple assay endpoints where this one serves a reporter gene function. To generalize the intended target to other relatable targets, this assay endpoint is annotated to the nuclear receptor intended target family, where the subfamily is orphan.
# Human liver HepG2 cells are transiently transfected with multiple reporter transcription units (MRTUs) in 6-well plates using FuGene 6 reagent (Roche; 3 ml FuGene/1 mg DNA). The MRTU constructs are regulated by a cis-regulating element (promoter). […] A major difference between the CIS and TRANS system is that in CIS activities of endogenous TFs are measured, whereas the TRANS assay evaluates changes in activities of exogenous, chimeric NR-Gal4 proteins. […] At the end of 24 hour incubation, total RNA was isolated using TriZol reagent (Invitrogen). The isolated RNA is then reverse-transcribed using oligo(dT) primer and Mo-MLV reverse transcriptase (Invitrogen) with DNAse I (Ambion) treatment for 30 min. The one-tenth of the produced cDNA was amplified by PCR using Taq DNA polymerase (Invitrogen) and two reporter sequence-specific primers. The PCR products were fluorescently labeled by primer extension with 6-arboxyfluorescein (6-FAM) 5'-labeled reporter sequence-specific primer (2 min at 95 C, 20 s at 68 C and 10 min at 72 C) and these products were digested with 5U of HpaI (New England Biolabs) for 2h at 37 C. The fragments were purified using Qiaquick PCR columns (Qiagen), analyzed on an ABI 3130xL genetic analyzer (Applied Biosystems) with peak positions identified by using a set of X-rhodamine (ROX)-labeled MapMarker1000 molecular weight standards (BioVentures). The raw capillary electrophoresis data was processed using Attagraph software (Attagene).
# Sequence of human RAR-related Orphan Receptor gamma (RORg), RORC (gene 6097) (P51449 whole entry, looked up): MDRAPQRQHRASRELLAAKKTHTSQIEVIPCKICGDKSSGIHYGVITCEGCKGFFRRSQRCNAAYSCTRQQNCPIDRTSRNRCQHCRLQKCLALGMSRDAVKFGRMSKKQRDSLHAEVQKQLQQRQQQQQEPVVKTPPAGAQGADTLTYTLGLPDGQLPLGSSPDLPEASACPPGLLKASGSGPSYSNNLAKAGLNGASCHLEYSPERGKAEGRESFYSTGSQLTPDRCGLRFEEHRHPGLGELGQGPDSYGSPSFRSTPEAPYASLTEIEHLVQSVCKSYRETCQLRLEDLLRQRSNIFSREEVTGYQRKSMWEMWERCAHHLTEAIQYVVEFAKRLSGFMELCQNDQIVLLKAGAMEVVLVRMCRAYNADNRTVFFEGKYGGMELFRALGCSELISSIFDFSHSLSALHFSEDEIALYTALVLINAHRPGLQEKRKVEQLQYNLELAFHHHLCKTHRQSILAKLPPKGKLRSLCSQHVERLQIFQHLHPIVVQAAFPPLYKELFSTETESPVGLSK
row,SMILES,outcome
1,CC(C)(C)c1ccc(O)c(C(C)(C)C)c1,inactive
2,CC(C)(C)c1cc(C(C)(C)C)c(O)c(C(C)(C)C)c1,inactive
3,O=C(O)Cc1cc(I)c(Oc2cc(I)c(O)c(I)c2)c(I)c1,inactive
4,CCCCC(CC)COC(=O)CCCCC(=O)OCc1ccccc1 (stereo not given),inactive
5,Cc1ccc(S(=O)(=O)O)c(C)c1,inactive
6,CN(C)C=O,inactive
7,CC(=O)CC(C)(C)O,inactive
8,O=C1OC2(c3ccccc31)c1cc(Br)c(O)c(Br)c1Oc1c2cc(Br)c(O)c1Br,inactive
9,CCCCCCCCCCCCc1ccccc1S(=O)(=O)O,inactive
10,Oc1cccc(O)c1,inactive
11,O=c1c(-c2ccc(O)cc2)coc2cc(O)ccc12,inactive
12,COc1ccc([N+](=O)[O-])cc1N,inactive
13,c1ccc2cc3c(ccc4ccccc43)cc2c1,inactive
14,CCOC(=O)CC(O)(CC(=O)OCC)C(=O)OCC,inactive
15,Cc1oc(-c2ccccc2)nc1CCOc1ccc(C[C@H](Nc2ccccc2C(=O)c2ccccc2)C(=O)O)cc1,inactive
16,O=C(OCCOCCOC(=O)c1ccccc1)c1ccccc1,inactive
17,OC1CCCCC1,inactive
18,COc1cc(CCC(=O)CC(=O)CCc2ccc(O)c(OC)c2)ccc1O,inactive

row,SMILES,outcome
1,N#C[C@@H]1CC(F)(F)CN1C(=O)CNC1CC2CCC(C1)N2c1ncccn1 (stereo not given in full),inactive
2,OCCC(F)(F)C(F)(F)C(F)(F)C(F)(F)C(F)(F)C(F)(F)C(F)(F)C(F)(F)F,inactive
3,C[C@@H]1C[C@H]2[C@@H]3CCC4=CC(=O)C=C[C@]4(C)[C@@]3(F)[C@@H](O)C[C@]2(C)[C@@]1(O)C(=O)COP(=O)(O)O,inactive
4,C=C(C)C(=O)OCCC(F)(F)C(F)(F)C(F)(F)C(F)(F)C(F)(F)C(F)(F)F,inactive
5,CC[C@H](C)[C@@H](C(=O)O)n1sc2ccccc2c1=O,inactive
6,CCCOc1sc(C(=O)N2CCC(c3cc(CN)ccc3F)CC2)c(C)c1Br,inactive
7,CN1CCC[C@H]1c1cccnc1,inactive
8,FC(F)(I)C(F)(F)C(F)(F)C(F)(F)C(F)(F)C(F)(F)I,inactive
9,O=C(O)c1ccccc1C(c1ccc(O)cc1)c1ccc(O)cc1,inactive
10,CCCCCCCCOC(=O)CCCCCCCCC(=O)OCCCCCCCC,inactive
11,NC(=O)N1C(=O)C(C(=O)c2cc(Cl)cs2)c2cc(F)c(Cl)cc21 (stereo not given),inactive
12,CCc1ccc(CCOc2ccc(CC3SC(=O)NC3=O)cc2)nc1 (stereo not given),inactive
13,CCCCCCCCCCCCCC[N+](C)(C)C,inactive
14,Cc1cc(C)c(O)c(C)c1,inactive
15,OCCC(F)(F)C(F)(F)C(F)(F)C(F)(F)C(F)(F)C(F)(F)F,inactive
16,CCCCC[C@H](O)CC(=O)CCc1ccc(O)c(OC)c1,inactive
17,CC(O)CO (stereo not given),inactive
